Values without a mark were called inactive. Calls of active or inactive are those of the source. Unless noted, no stated cut-off is given here; in the data, active means inhibition above about 42%; inactive means the rest.
The compounds below were run against Nuclear receptor subfamily 5 group A member 2 (Homo sapiens) (UniProt O00482) (assay: NR5A2 activity suppression in reporter cells – cell-based, luminescence, confirmation (AID 651613;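 further: HEK293T cells co-transfected with LRH-1 and StAR promoter luciferase reporter; 0% = vehicle wells and 100% = parental cells lacking receptor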)). Conditions: cell-based LRH-1 luciferase reporter, inverse agonism; at 3.6 µM; active compounds read high.
Nuclear receptor subfamily 5 group A member 2 (Homo sapiens), sequence (O00482 whole entry, looked up): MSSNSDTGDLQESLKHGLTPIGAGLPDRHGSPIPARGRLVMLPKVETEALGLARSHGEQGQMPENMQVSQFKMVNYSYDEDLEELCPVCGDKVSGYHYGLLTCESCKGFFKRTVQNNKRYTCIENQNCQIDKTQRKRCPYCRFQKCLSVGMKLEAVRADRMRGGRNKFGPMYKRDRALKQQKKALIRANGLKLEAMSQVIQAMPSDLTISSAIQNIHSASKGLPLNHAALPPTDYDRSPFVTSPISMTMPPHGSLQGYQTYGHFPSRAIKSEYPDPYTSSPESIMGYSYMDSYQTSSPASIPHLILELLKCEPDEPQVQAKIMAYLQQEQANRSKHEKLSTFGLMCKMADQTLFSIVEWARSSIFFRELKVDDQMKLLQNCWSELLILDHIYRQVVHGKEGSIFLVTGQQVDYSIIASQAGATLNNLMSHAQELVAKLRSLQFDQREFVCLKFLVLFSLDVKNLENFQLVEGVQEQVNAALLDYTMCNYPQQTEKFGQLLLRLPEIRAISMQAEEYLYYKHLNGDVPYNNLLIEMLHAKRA

| SMILES | inhibition |
| --- | --- |
| COc1ccc(CC(=O)Nc2ccncc2Cl)cc1 | 57.3% (active) |
| N=c1sccn1CC(=O)Nc1ccc(S(N)(=O)=O)cc1 | 54.1% (active) |
| COc1ccc(NC(=O)CSC2=C(C#N)C(c3ccco3)C3=C(CCCC3=O)N2)c(OC)c1 (stereo not given) | 55.5% (active) |
| Cc1cc(NC(=O)c2ccc([N+](=O)[O-])o2)ccc1NC(=O)c1ccco1 | 50.6% (active) |
| CCOC(=O)c1c(NC(=O)/C=C/C(=O)O)sc(C)c1-c1ccc(Cl)cc1 | 59.2% (active) |
| CCc1ccc(N2C=C(C(=O)OC)C(c3ccc(OC)cc3)C(C#N)=C2N)cc1 (stereo not given) | 25.1% |
| Cn1c2c(c(=O)n(C)c1=O)C(C(F)(F)F)(C(F)(F)F)N=C(CCC1CCCCC1)N2 | 41.9% (active) |
| CC(=O)N1CCN(c2ccccc2NC(=O)c2cc3ccccc3o2)CC1 | 43.5% (active) |
| CCc1c(O)nc(SCC(=O)Nc2ccccc2C)n(-c2ccc(C)cc2)c1=O | 56.4% (active) |
| c1ccc2c(c1)C1=NCCN1c1ccccc1-2 | 104% (active) |
| Cc1cc2ccccn2c1C(=O)c1ccc([N+](=O)[O-])o1 | 68.3% (active) |
| COc1cc(-c2cc(C(=O)NCc3ccc(S(N)(=O)=O)cc3)c3ccccc3n2)cc(OC)c1OC | 20.3% |
| CCCn1c(=NC(=O)CCS(=O)(=O)c2ccccc2)sc2cc(S(N)(=O)=O)ccc21 | 32.3% |
| CC(=O)C1=C(c2ccc(Br)cc2)C(=O)c2ccccc2C1=O | 101% (active) |
| Cc1cc(C)c2nc(-c3cccnc3)cc(C(=O)NC(C)c3cnn(C)c3C)c2c1 (stereo not given) | 57.6% (active) |
| COc1cc(C)c(C(=O)Oc2cc(C)c(C(=O)O)c(O)c2C)c(O)c1C | 73.8% (active) |
| COCCSc1ccccc1C(=O)NCc1ccc2c(c1)OCO2 | 39.5% |
| Cc1ccc(NC(=O)CSc2nnc(CNC(=O)c3ccco3)n2C)c(C)c1 | 58.5% (active) |
| CC(=O)Nc1ccc(NC(=O)COC(=O)Cc2c[nH]c3ccccc23)cc1 | 67.4% (active) |
| COc1cccc(C(C)(O)c2nc(-c3cccc(C#N)c3)cs2)c1 (stereo not given) | 55.2% (active) |

| SMILES | inhibition |
| --- | --- |
| Cc1ccc(/C=C2\SC(=S)N(c3c(C)n(C)n(-c4ccccc4)c3=O)C2=O)cc1 | 55.7% (active) |
| COc1ccc(C2(C)NC(=O)N(CC(=O)NCCC3=CCCCC3)C2=O)cc1OC (stereo not given) | 67.2% (active) |
| CCOc1ccc(NC(=O)CSc2nnc(C(C)C)n2CC)cc1 | 49.3% (active) |
| COc1cc(NC(=O)Cn2ccsc2=N)c(C)cc1[N+](=O)[O-] | 49.5% (active) |
| O=C(C(Cl)c1ccccc1)N1CCOCC1 (stereo not given) | 56.5% (active) |
| COC(=O)Cc1sc(-c2ccccn2)nc1-c1ccccc1 | 61.7% (active) |
| CCCN(CC(=O)Nc1ccc(C(C)=O)cc1)CC(=O)Nc1ccccc1C | 62.4% (active) |
| CC(=O)Nc1cc(-c2cccnc2)cn2c(-c3ccc(F)cc3)cnc12 | 51.7% (active) |
| CC1CC(=Cc2ccc(N)cc2)C(=O)O1 (stereo not given) | 41.8% (active) |
| O=C(CN(Cc1ccccc1)C(=O)CCl)c1cccc(Br)c1 | 55.7% (active) |
| Cc1ccc(-c2nn3c(C)nnc3s2)cc1NC(=O)c1cccs1 | 67.5% (active) |
| O=C1C(=C(I)I)c2ccccc2-c2ccccc21 | 10.4% |
| CCC(NC(=O)c1cc(COc2cc(C)c(Cl)c(C)c2)on1)c1ccncc1 (stereo not given) | 52.5% (active) |
| COc1ccc(-c2cc(C(F)F)n3ncc(C(=O)N4CCc5ccccc5C4)c3n2)cc1 | 58.3% (active) |
| Cc1cc(OCC(=O)NCc2cccnc2)c2c(C)c(C)c(=O)oc2c1 | 61.8% (active) |
| CCOc1ccc(NC(=O)CSc2nc3cccnc3n2CCOC)cc1 | 64.4% (active) |
| CCOc1ccc(NC(=O)COC(=O)c2ncc(Cl)c(Cl)c2Cl)cc1 | 38.4% |
| COc1cc(-c2nc(C(=O)NCC3CCCO3)cc3c2[nH]c2ccccc23)cc(OC)c1OC (stereo not given) | 49.6% (active) |
| O=C(Nc1cc(Cl)ccc1-n1cncn1)c1ccc([N+](=O)[O-])o1 | 61.9% (active) |
| CCCCCCCCN1C(=O)[C@H](CC(=O)NCC23CC4CC(CC(C4)C2)C3)C[C@@]2(C(=O)OCC)CCCC=C12 | 24.8% |

The compounds below were run against Steroidogenic factor 1 (Homo sapiens) (UniProt Q13285) (assay: inverse agonism at SF1 nuclear receptor – cell-based, luminescence, high throughput, counter-screen for LRH-1 inverse agonist project (AID 651614; in the data active means inhibition above about 44%;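 further: cells cotransfected with StAR promoter reporter and SF1 expression vector; 0% = vehicle on cells with receptor and 100% = vehicle on cells lacking receptor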)). Conditions: cell-based SF1 luciferase reporter, at 3.6 µM, active compounds read high.
Steroidogenic factor 1 (Homo sapiens), sequence (Q13285 whole entry, looked up): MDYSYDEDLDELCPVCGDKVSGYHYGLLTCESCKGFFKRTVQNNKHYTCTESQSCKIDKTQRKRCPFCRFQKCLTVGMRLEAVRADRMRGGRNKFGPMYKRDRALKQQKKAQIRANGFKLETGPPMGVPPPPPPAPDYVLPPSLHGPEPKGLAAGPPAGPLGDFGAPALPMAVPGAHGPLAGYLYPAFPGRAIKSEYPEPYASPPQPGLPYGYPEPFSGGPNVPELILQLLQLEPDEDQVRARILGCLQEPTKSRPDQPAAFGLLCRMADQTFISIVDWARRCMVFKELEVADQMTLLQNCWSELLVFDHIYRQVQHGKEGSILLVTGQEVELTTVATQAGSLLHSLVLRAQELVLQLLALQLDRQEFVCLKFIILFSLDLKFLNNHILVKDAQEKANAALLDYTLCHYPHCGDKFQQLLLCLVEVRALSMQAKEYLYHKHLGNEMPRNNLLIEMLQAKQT

| SMILES | inhibition |
| --- | --- |
| COc1ccc(CC(=O)Nc2ccncc2Cl)cc1 | 49.8% (active) |
| N=c1sccn1CC(=O)Nc1ccc(S(N)(=O)=O)cc1 | 50.5% (active) |
| COc1ccc(NC(=O)CSC2=C(C#N)C(c3ccco3)C3=C(CCCC3=O)N2)c(OC)c1 (stereo not given) | 52.5% (active) |
| Cc1cc(NC(=O)c2ccc([N+](=O)[O-])o2)ccc1NC(=O)c1ccco1 | 55.5% (active) |
| CCOC(=O)c1c(NC(=O)/C=C/C(=O)O)sc(C)c1-c1ccc(Cl)cc1 | 48.9% (active) |
| CCc1ccc(N2C=C(C(=O)OC)C(c3ccc(OC)cc3)C(C#N)=C2N)cc1 (stereo not given) | 45.3% (active) |
| Cn1c2c(c(=O)n(C)c1=O)C(C(F)(F)F)(C(F)(F)F)N=C(CCC1CCCCC1)N2 | 49.6% (active) |
| CC(=O)N1CCN(c2ccccc2NC(=O)c2cc3ccccc3o2)CC1 | 37.7% |
| CCc1c(O)nc(SCC(=O)Nc2ccccc2C)n(-c2ccc(C)cc2)c1=O | 66% (active) |
| c1ccc2c(c1)C1=NCCN1c1ccccc1-2 | 50.2% (active) |
| Cc1cc2ccccn2c1C(=O)c1ccc([N+](=O)[O-])o1 | 62.2% (active) |
| COc1cc(-c2cc(C(=O)NCc3ccc(S(N)(=O)=O)cc3)c3ccccc3n2)cc(OC)c1OC | 23.5% |
| CCCn1c(=NC(=O)CCS(=O)(=O)c2ccccc2)sc2cc(S(N)(=O)=O)ccc21 | 31.1% |
| CC(=O)C1=C(c2ccc(Br)cc2)C(=O)c2ccccc2C1=O | 78.1% (active) |
| Cc1cc(C)c2nc(-c3cccnc3)cc(C(=O)NC(C)c3cnn(C)c3C)c2c1 (stereo not given) | 50.9% (active) |
| COc1cc(C)c(C(=O)Oc2cc(C)c(C(=O)O)c(O)c2C)c(O)c1C | 70.7% (active) |
| COCCSc1ccccc1C(=O)NCc1ccc2c(c1)OCO2 | 48.9% (active) |
| Cc1ccc(NC(=O)CSc2nnc(CNC(=O)c3ccco3)n2C)c(C)c1 | 51.4% (active) |
| CC(=O)Nc1ccc(NC(=O)COC(=O)Cc2c[nH]c3ccccc23)cc1 | 53.8% (active) |
| COc1cccc(C(C)(O)c2nc(-c3cccc(C#N)c3)cs2)c1 (stereo not given) | 49.4% (active) |

| SMILES | inhibition |
| --- | --- |
| Cc1ccc(/C=C2\SC(=S)N(c3c(C)n(C)n(-c4ccccc4)c3=O)C2=O)cc1 | 45.5% (active) |
| COc1ccc(C2(C)NC(=O)N(CC(=O)NCCC3=CCCCC3)C2=O)cc1OC (stereo not given) | 38.1% |
| CCOc1ccc(NC(=O)CSc2nnc(C(C)C)n2CC)cc1 | 50.3% (active) |
| COc1cc(NC(=O)Cn2ccsc2=N)c(C)cc1[N+](=O)[O-] | 58% (active) |
| O=C(C(Cl)c1ccccc1)N1CCOCC1 (stereo not given) | 54.5% (active) |
| COC(=O)Cc1sc(-c2ccccn2)nc1-c1ccccc1 | 58.9% (active) |
| CCCN(CC(=O)Nc1ccc(C(C)=O)cc1)CC(=O)Nc1ccccc1C | 56% (active) |
| CC(=O)Nc1cc(-c2cccnc2)cn2c(-c3ccc(F)cc3)cnc12 | 40.5% |
| CC1CC(=Cc2ccc(N)cc2)C(=O)O1 (stereo not given) | 47.7% (active) |
| O=C(CN(Cc1ccccc1)C(=O)CCl)c1cccc(Br)c1 | 51.8% (active) |
| Cc1ccc(-c2nn3c(C)nnc3s2)cc1NC(=O)c1cccs1 | 69.4% (active) |
| O=C1C(=C(I)I)c2ccccc2-c2ccccc21 | -21.6% |
| CCC(NC(=O)c1cc(COc2cc(C)c(Cl)c(C)c2)on1)c1ccncc1 (stereo not given) | 50.9% (active) |
| COc1ccc(-c2cc(C(F)F)n3ncc(C(=O)N4CCc5ccccc5C4)c3n2)cc1 | 56.7% (active) |
| Cc1cc(OCC(=O)NCc2cccnc2)c2c(C)c(C)c(=O)oc2c1 | 50.5% (active) |
| CCOc1ccc(NC(=O)CSc2nc3cccnc3n2CCOC)cc1 | 62.1% (active) |
| CCOc1ccc(NC(=O)COC(=O)c2ncc(Cl)c(Cl)c2Cl)cc1 | 36.8% |
| COc1cc(-c2nc(C(=O)NCC3CCCO3)cc3c2[nH]c2ccccc23)cc(OC)c1OC (stereo not given) | 39.1% |
| O=C(Nc1cc(Cl)ccc1-n1cncn1)c1ccc([N+](=O)[O-])o1 | 61.8% (active) |
| CCCCCCCCN1C(=O)[C@H](CC(=O)NCC23CC4CC(CC(C4)C2)C3)C[C@@]2(C(=O)OCC)CCCC=C12 | 17.4% |

Source: PubChem BioAssay
